This passage reports composite z-score and z-score results from PubChem BioAssay.

The structures appear in SMILES notation. Activity calls are given as the source filed them. Unless noted, the rule behind the calls is not given here.

The subject of experiment [1] is Wnt5a (protein binding on small-molecule microarray). The experiment can be described thus: small molecules binding Wnt5a protein – biophysical, small-molecule microarray, 635/667 nm fluorescence, primary screen (AID 1142).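 Note: fluorescence read at 667 nm with signal to noise per printed feature.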 Particulars: 635 nm fluorescence, higher = more signal.
The nature of experiment [2]: ATP-based viability of Huh7 replicon cells – cell-based, CellTiter-Glo luminescence, basal, 48 h, cytotoxicity control for HCV replication inhibitor project, primary screen (AID 1143).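 Note: Huh7 hepatoma cells carrying a hepatitis C replication reporter with no stimulus; test concentration not given here.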 Particulars: higher = more signal, called active from +8 up or from −8 down. For orientation: A replicon is a self-replicating genome or part of one, used to study replication in cells.
Experiment [3] in a line: Pseudomonas biofilm growth suppression – PAO1 strain, BacTiter-Glo luminescence, LB-PBS, primary screen (AID 1144). Particulars: P. aeruginosa PAO1 biofilm, 12 h, higher = more signal.
A short description of experiment [4]: basal CRE-LacZ reporter activity in PC12 – cell-based, unstimulated, primary screen (AID 1145). As to conditions: no forskolin, luminescence, 4.5 h, higher = more signal, called active from +8 up or from −8 down.
A short description of experiment [5]: forskolin-driven CRE-LacZ activity in PC12 – cell-based, CRE-LacZ reporter, forskolin-stimulated, primary screen (AID 1146).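 Note: PC12 cells with 6xCRE LacZ reporter stimulated by forskolin 10 µM; beta-galactosidase reporter signal reflecting CREB driven transcription.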 Particulars: luminescence, 4.5 h, higher = more signal, called active from +8 up or from −8 down.
In experiment [6] the target is Streptavidin (Streptomyces avidinii) (UniProt P22629). Kind of experiment: compounds binding control protein streptavidin – biophysical, small-molecule microarray, 635/667 nm fluorescence, artefact control for SMM compound annotation, primary screen (AID 1147).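 Note: signal reflects streptavidin binding to arrayed compounds as a control protein.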 As to conditions: higher = more signal.
Streptavidin (Streptomyces avidinii), sequence (P22629 whole entry, looked up): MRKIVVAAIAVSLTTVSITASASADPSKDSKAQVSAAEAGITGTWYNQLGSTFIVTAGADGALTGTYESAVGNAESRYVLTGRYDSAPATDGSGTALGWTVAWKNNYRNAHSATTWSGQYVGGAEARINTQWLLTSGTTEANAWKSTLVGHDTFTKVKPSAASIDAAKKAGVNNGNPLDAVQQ
The nature of experiment [7]: probe aInhba binding on compound microarray – biochemical, small-molecule microarray, 635/667 nm fluorescence, primary screen (AID 1148).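 Note: score merges 667nm spot fluorescence with signal-to-noise for antibody binding to printed compounds.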 As to conditions: higher = more signal.
Experiment [8] deals with Torsin-1A (Homo sapiens) (UniProt O14656). The experiment can be described thus: TOR1A wild-type binding on microarray – cell lysate, small-molecule microarray, lysate, 635/667 nm, primary screen (AID 1149). As to conditions: COS7 hTOR1A-WT lysate, 635 nm fluorescence, higher = more signal.
Torsin-1A (Homo sapiens), sequence (O14656 whole entry, looked up): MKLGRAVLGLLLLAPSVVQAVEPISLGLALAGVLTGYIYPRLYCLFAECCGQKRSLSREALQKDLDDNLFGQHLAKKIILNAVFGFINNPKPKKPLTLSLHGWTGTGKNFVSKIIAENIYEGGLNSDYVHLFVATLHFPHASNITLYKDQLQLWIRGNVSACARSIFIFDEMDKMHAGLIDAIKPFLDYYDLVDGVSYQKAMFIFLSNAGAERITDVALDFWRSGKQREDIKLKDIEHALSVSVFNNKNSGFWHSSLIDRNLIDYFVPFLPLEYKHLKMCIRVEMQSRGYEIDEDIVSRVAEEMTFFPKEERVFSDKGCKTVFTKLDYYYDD
For experiment [9] the target is unchanged. Kind of experiment: torsin A mutant lysate binding on microarrays – cell lysate, small-molecule microarray, COS7 lysate, 635/667 nm fluorescence, primary screen (AID 1150).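 Note: score pools 667 nm emission and signal to noise measuring lysate protein binding.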 Particulars: COS7 hTOR1A mutant lysate, 635 nm fluorescence, higher = more signal.
Experiment [10] relates to Sonic hedgehog protein (Shh). Kind of experiment: Sonic hedgehog microarray binding compounds – biochemical, small-molecule microarray, 635/667 nm fluorescence, primary screen (AID 1151).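 Note: Shh protein binding to compounds spotted on small-molecule microarray slides; score combines spot fluorescence intensity with signal-to-noise across triplicate slides.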 Particulars: 635 nm fluorescence, higher = more signal.
The nature of experiment [11]: optical density shifts of acrAB sulA E. coli – strain DRC41, OD650, 48 h, E. coli filamentation inducer project, primary screen (AID 1152).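 Note: E. coli MC1000 strain DRC41 lacking acrAB efflux pump and sulA.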 As to conditions: higher = more signal, called active from +8 up or from −8 down.
Experiment [12] can be described thus: probe aLefty1 binding on compound microarray – biochemical, small-molecule microarray, 635/667 nm fluorescence, primary screen (AID 1153).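 Note: score merges spot fluorescence with signal-to-noise ratio from the scanned slide images.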 Particulars: higher = more signal.
A short description of experiment [13]: plasmodial surface anion channel blockers, osmotic lysis – cell-based, P. falciparum Indochina, OD700, 1 h, primary screen (AID 1154). Particulars: P. falciparum Indochina infected RBC osmotic lysis, higher = more signal, called active from +8 up or from −8 down.
Experiment [14] is described as follows: plasmodial surface anion channel blockers, osmotic lysis – cell-based, P. falciparum Indochina, OD700, 2 h, primary screen (AID 1155).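 Note: lysis reports solute entry through the parasite surface anion channel PSAC.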 Particulars: P. falciparum Indochina infected erythrocytes, higher = more signal, called active from +8 up or from −8 down.
A short description of experiment [15]: changes in parasitized red cell lysis, either direction – P. falciparum Indochina, OD700, 3 h, PSAC antagonist project, primary screen (AID 1156). As to conditions: P. falciparum-infected erythrocytes, osmotic lysis, higher = more signal, called active from +8 up or from −8 down.
Experiment [16] is described as follows: plasmodial surface anion channel blockers, osmotic lysis – cell-based, P. falciparum Indochina, OD700, 18 h, primary screen (AID 1157). Particulars: P. falciparum Indochina infected erythrocytes, osmotic lysis OD700, 18 h; higher = more signal, called active from +8 up or from −8 down.
The nature of experiment [17]: S6 kinase pathway phospho-S6 level changes – cell-based, A549, cytoblot, luminescence, serum-stimulated, primary screen (AID 1158).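 Note: serum-stimulated A549 lung adenocarcinoma cells; signal is phosphorylated S6 detected by cytoblot immunostaining with HRP secondary.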 As to conditions: 5 h, higher = more signal.
Experiment [18] addresses NADPH oxidase 2 (Homo sapiens) (UniProt P04839). The experiment can be described thus: compounds shifting NOX2 Amplex Red fluorescence – cell-based, HEK293-NOX2, PMA-stimulated, NOX inhibitor project, primary screen (AID 1159). Note: test concentration not given here. Particulars: 45 min, higher = more signal, called active from +8 up or from −8 down.
Experiment [19] addresses NADPH oxidase 4 (Homo sapiens) (UniProt Q9NPH5). The experiment can be described thus: compounds shifting NOX4 Amplex Red fluorescence – cell-based, HEK293-NOX4, tetracycline-induced, NOX inhibitor project, primary screen (AID 1160). As to conditions: HEK293-NOX4, Amplex Red H2O2 fluorescence, 45 min; higher = more signal, called active from +8 up or from −8 down.
The target of experiment [20] is NADPH oxidase 5 (Homo sapiens) (UniProt Q96PH1). The experiment can be described thus: compounds shifting NOX5 Amplex Red fluorescence – cell-based, HEK293-NOX5, NOX inhibitor project, primary screen (AID 1161). Particulars: HEK293-NOX5, ionomycin, 45 min, higher = more signal.
NADPH oxidase 5 (Homo sapiens), sequence (Q96PH1 whole entry, looked up): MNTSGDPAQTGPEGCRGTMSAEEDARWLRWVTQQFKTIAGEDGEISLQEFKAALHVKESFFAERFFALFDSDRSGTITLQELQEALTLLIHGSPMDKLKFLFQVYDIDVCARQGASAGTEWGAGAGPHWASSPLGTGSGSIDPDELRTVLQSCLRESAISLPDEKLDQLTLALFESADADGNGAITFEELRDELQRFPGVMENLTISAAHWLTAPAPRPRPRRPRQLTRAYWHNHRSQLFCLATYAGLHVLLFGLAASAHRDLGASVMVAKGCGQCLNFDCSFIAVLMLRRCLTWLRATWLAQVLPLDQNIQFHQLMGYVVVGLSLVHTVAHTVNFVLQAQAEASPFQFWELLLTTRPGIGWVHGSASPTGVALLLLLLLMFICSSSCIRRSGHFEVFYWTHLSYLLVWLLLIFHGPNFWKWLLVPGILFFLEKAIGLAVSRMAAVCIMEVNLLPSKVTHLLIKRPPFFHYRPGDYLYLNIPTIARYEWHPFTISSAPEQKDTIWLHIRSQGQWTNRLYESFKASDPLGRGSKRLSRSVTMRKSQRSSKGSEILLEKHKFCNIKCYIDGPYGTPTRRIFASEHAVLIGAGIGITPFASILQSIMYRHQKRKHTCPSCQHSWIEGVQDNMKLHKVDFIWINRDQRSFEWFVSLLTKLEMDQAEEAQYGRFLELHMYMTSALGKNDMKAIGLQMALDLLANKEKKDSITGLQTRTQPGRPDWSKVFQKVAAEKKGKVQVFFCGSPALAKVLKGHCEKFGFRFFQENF

NADPH oxidase 2 (Homo sapiens), sequence (P04839 whole entry, looked up): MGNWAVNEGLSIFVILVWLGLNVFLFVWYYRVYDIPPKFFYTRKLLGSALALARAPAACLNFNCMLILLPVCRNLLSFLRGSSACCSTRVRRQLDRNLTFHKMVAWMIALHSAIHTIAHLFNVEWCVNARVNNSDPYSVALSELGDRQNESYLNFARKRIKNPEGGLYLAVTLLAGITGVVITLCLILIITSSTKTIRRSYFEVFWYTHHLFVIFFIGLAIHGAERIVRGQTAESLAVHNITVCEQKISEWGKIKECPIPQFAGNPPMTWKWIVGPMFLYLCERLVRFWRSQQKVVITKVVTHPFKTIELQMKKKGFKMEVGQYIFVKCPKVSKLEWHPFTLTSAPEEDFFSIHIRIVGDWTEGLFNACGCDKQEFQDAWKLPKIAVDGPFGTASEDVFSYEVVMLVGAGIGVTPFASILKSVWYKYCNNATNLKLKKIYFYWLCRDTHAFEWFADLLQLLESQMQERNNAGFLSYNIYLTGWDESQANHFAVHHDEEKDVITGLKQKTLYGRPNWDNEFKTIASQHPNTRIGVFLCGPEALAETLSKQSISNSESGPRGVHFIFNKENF
NADPH oxidase 4 (Homo sapiens), sequence (Q9NPH5 whole entry, looked up): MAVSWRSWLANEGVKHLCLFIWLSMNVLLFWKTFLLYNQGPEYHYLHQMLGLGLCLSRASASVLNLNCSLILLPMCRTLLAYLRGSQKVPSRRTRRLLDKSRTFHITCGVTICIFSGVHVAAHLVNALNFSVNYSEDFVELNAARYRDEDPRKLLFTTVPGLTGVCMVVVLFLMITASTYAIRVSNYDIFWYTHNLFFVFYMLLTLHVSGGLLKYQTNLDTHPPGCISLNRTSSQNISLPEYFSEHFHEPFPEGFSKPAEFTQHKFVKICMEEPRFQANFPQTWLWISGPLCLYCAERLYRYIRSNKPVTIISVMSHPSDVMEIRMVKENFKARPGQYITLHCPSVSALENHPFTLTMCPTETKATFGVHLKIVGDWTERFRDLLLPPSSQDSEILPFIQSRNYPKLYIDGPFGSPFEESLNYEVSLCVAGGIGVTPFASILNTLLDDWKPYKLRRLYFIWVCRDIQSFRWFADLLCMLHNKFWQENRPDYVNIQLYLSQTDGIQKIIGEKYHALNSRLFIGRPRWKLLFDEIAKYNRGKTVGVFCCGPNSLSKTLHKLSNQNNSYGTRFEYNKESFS

Take `CCCCCN1CC=CC23O[C@@H]4C=CCCOC(=O)C4[C@H]2C(=O)N(CCCCCO)[C@@H]3C1=O` (stereo not given in full): the composite z-score is -0.619 in [1]; -0.729 in experiment [6]; -0.157 in experiment [7]; 1.82 with Torsin-1A (Homo sapiens) [8]; 0.843 with Torsin-1A (Homo sapiens) [9]; 0.225 in [10]. Besides, in experiment [12], the composite z-score was -0.0984. Also, the z-score in experiment [2] is 0.477 (inactive); in [3], -0.978 (inactive); in experiment [4] it was -0.895 (inactive); in experiment [5] it was -0.443 (inactive); in experiment [11] it was 1.09 (inactive); in experiment [13], 1.73 (inactive). Further, the z-score is 1.1 (inactive) in experiment [14]; 2.68 (inactive) in experiment [15]; 0.575 (inactive) in experiment [16]; 0.708 in experiment [17]; 1.36 (inactive) in [18]; 0.228 (inactive) in experiment [19]. In experiment [20], the z-score was determined as 1.32.

As to `CO[C@H]1O[C@H](CO)[C@@H](OC(=O)Nc2ccccc2)[C@H](OC(=O)Nc2ccccc2)[C@@H]1OC(=O)Nc1ccccc1`, the composite z-score was found to be 1.13 in [1]; 0.467 in experiment [6]; 0.347 in experiment [7]; 0.451 with Torsin-1A (Homo sapiens) [8]; 0.872 in the experiment with Torsin-1A (Homo sapiens) [9]; 1.48 in [10]. This molecule also displayed a composite z-score in experiment [12] of -0.369. Moreover, the z-score in experiment [2] is -4.73 (inactive); in experiment [3] it was -0.309 (inactive); in experiment [4], 0.101 (inactive); in experiment [5] it was -0.825 (inactive); in experiment [11], -0.24 (inactive); in [13], 6.99 (inactive). The z-score is 1.35 (inactive) in experiment [14]; 0.111 (inactive) in experiment [15]; 1.18 (inactive) in experiment [16]; 0.725 in [17]; -3.38 (inactive) in [18]; -0.394 (inactive) in experiment [19]. Besides, the z-score in experiment [20] was -1.13.

Turning to `CCC(CC)C(O)C1C=CC2C(=O)NC(=O)C2N1Nc1ccc(Cl)cc1Cl` (stereo not given), the composite z-score is 0.0146 in experiment [1]; 0.673 in [6]; 0.225 in [7]; -0.167 with Torsin-1A (Homo sapiens) [8]; 0.418 with Torsin-1A (Homo sapiens) [9]; 0.463 in experiment [10]. The molecule further displayed a composite z-score in [12] of 0.348. In addition, the z-score is -0.776 (inactive) in experiment [2]; 0.34 (inactive) in experiment [3]; 0.243 (inactive) in experiment [4]; -0.273 (inactive) in experiment [5]; -1.69 (inactive) in [11]; 1.55 (inactive) in experiment [13]. Moreover, the z-score is 0.65 (inactive) in [14]; 0.0089 (inactive) in [15]; 1.24 (inactive) in experiment [16]; -1.5 in [17]; -0.017 (inactive) in experiment [18]; -4.41 (inactive) in experiment [19]. The z-score in [20] is -2.93.

Take `Oc1ccc2cc[n+](Cc3sc4ccccc4c3Cl)cc2c1`: the composite z-score is -0.127 in experiment [1]; 0.361 in [6]; -0.12 in experiment [7]; -0.648 in the experiment with Torsin-1A (Homo sapiens) [8]; 0.11 with Torsin-1A (Homo sapiens) [9]; 1.53 in experiment [10]. In addition, in experiment [12], the composite z-score was 0.248. In addition, the z-score in experiment [2] is -0.683 (inactive); in experiment [3] it was -0.521 (inactive); in [4] it was -0.374 (inactive); in experiment [5], 0.232 (inactive); in [11] it was -0.669 (inactive); in experiment [13], 1.52 (inactive). Moreover, the z-score is 0.109 (inactive) in experiment [14]; 1.52 (inactive) in experiment [15]; 0.352 (inactive) in experiment [16]; 0.0138 in experiment [17]; -0.121 (inactive) in experiment [18]; -1.23 (inactive) in experiment [19]. Besides, in experiment [20], the z-score is -0.1.
